# Experimental data reported in PubChem BioAssay (NCATS).
# Inconclusive results are not listed. Unmarked numbers belong to inactive results. The source made the active and inactive calls. Calls come from the whole dose curve; as a rule, active = well fitted curve in the direction sought with a large enough effect; inconclusive = small, poorly fitted or top-dose-only effect, or another doubt; inactive = no such curve, though single readings can be large; an effect the other way counts as inactive or inconclusive.
# What was measured:
# [1] = qHTS of pediatric cancer cell lines to identify multiple opportunities for drug repurposing: Confirmatory screen for Saos-2 cells (AID 1347127); note: nearly all actives have a fitted effect of over 60% in size; note: potency is the fitted concentration of half-maximal effect
# Summary of the method: (§1)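 Cells (500-1,000/well) rested 5 h, then received compounds for 48 h; metabolically active cells were measured by CellTiter-Glo luminescence. Final concentrations spanned up to 46 µM (MIPE, 11-point) or 0.59 nM-46 µM (NPC, 8-point) in primary screens, 11-point in follow-ups.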
# [2] = qHTS of pediatric cancer cell lines to identify multiple opportunities for drug repurposing: Confirmatory screen for OHS-50 cells (AID 1347128);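 note: compound exposure lasted 48 h at 37 degrees C; nearly all actives have a fitted effect of over 55% in size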; note: potency is the fitted concentration of half-maximal effect
# Summary of the method: as §1
# [3] = qHTS of pediatric cancer cell lines to identify multiple opportunities for drug repurposing: Confirmatory screen for SK-N-SH cells (AID 1347129);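 note: cells exposed to compound for 48 h before viability read; nearly all actives have a fitted effect of over 60% in size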; note: potency is the fitted concentration of half-maximal effect
# Summary of the method: as §1
# [4] = tested on: Zika virus NS2B-NS3 protease; test: Primary screen GU AMC qHTS for Zika virus inhibitors (AID 1347154); note: nearly all actives have a fitted effect of over 70% in size; note: potency is the fitted concentration of half-maximal effect
# Summary of the method: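 Fluorogenic AMC-substrate cleavage by noncovalent NS2B-NS3 protease complex (25 nM, pH 8.0 Tris buffer with Tween 20) followed for 15 minutes at room temperature (~20% conversion). Percent inhibition from ex340/em450 signal change, fitted by 4-parameter Hill equation.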
# [5] = tested on: Zika virus NS2B-NS3 protease (unlinked complex); test: Confirmatory screen GU AMC qHTS for Zika virus inhibitors (AID 1347153);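 note: enzyme at 25 nM with substrate at 10 µM below its Km of 18.3 µM; potency is the fitted concentration of half-maximal effect; nearly all actives have a fitted effect of over 70% in size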
# Summary of the method: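 Unlinked NS2B-NS3 complex (25 nM) in 10 mM Tris-HCl pH 8.0, 0.01% Tween 20 preincubated 15 min with compound, then 10 microM Bz-Nle-KRR-AMC (Km 18.3 µM). Fluorescence change over 15 min, normalized, Hill-fitted.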
# [6] = ZIKV-mCherry secondary qHTS for Zika virus inhibitors (AID 1347158); note: top concentration of the series differs between compounds
# Summary of the method: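 This orthogonal imaging screen measured ZIKV-mCherry infection of Vero cells exposed to compound, MOI 1, 48-72 h. Percent infection came from segmented nuclei scored mCherry-positive above 3 SD of negative controls.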
# [7] = tested on: Zika virus NS2B-NS3 protease (unlinked complex); test: Primary screen GU Rhodamine qHTS for Zika virus inhibitors: Unlinked NS2B-NS3 protease assay (AID 1347159); note: nearly all actives have a fitted effect of over 60% in size; note: potency is the fitted concentration of half-maximal effect
# Summary of the method: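 In dose–response format, inhibition of unlinked protease (25 nM) was measured with 1.5 microM bis-peptide Rhodamine110 substrate. Aprotinin served as the intraplate control.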
# [8] = tested on: Zika virus NS2B-NS3 protease (linked); test: 384 well plate NINDS AMC confirmatory qHTS for Zika virus inhibitors (AID 1347163); note: potency is the fitted concentration of half-maximal effect; nearly all actives have a fitted effect of over 50% in size
# Summary of the method: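 Enzyme (5, 30 or 60 nM final) first met test compounds for ~15 min. The AMC-tagged peptide Ac-VKTGKR-AMC followed at 30 microM. Fluorescence was then recorded at 25 min and scaled against no-enzyme and no-inhibitor wells.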
# [9] = tested on: Zika virus NS2B-NS3 protease (linked construct); test: 384 well plate NINDS Rhodamine confirmatory qHTS for Zika virus inhibitors (AID 1347164); note: potency is the fitted concentration of half-maximal effect; nearly all actives have a fitted effect of over 65% in size
# Summary of the method: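 Compounds are incubated about 15 minutes with linked protease (5, 30 or 60 nM final). Rhodamine 110-tagged Ac-LKRR substrate (10 microM final) is added and fluorescence measured after 25 minutes.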
# [10] = Vero cells viability qHTS for Zika virus inhibitors (AID 1347167)
# Summary of the method: (§2)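 Luminescent ATP readout (CellTiter Glo) after 30 min at 37 degrees C gives viability; cells in DMEM + 4% FBS were treated 24 to 48 hours with compound, following overnight attachment.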
# [11] = HepG2 cells viability qHTS for Zika virus inhibitors (AID 1347168)
# Summary of the method: as §2
# [12] = tested on: Zika virus NS2B-NS3 protease (linked construct); test: Primary screen NINDS Rhodamine qHTS for Zika virus inhibitors (AID 1347160); note: nearly all actives have a fitted effect of over 55% in size
# Summary of the method: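 Each compound, titrated, sat 15 min with 25 nM linked protease before 1.5 microM Rhodamine110 substrate went in. Fluorescence gain over the next 15 min, in pH 8.0 Tris with Tween 20, gave Hill-fitted curves.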
smiles,measurement,setting,value
COC(=O)[C@]12CCC(C)(C)C[C@@H]1[C@@H]1C(=O)C=C3[C@@]4(C)C=C(C#N)C(=O)C(C)(C)[C@@H]4CC[C@@]3(C)[C@]1(C)CC2,Potency,[1],3.69 µM (active)
same,Potency,[2],5.22 µM (active)
same,Potency,[3],2.09 µM (active)
Cc1nc2cnc3ccc(C#Cc4cccnc4)cc3c2n1-c1ccc(C(C)(C)C#N)cc1,Potency,[1],5.37 µM (active)
same,Potency,[2],3.39 µM (active)
same,Potency,[3],2.15 µM (active)
same,Potency,[4],inactive
Cc1c(C)n(Cc2ccc(-c3ccccc3C(=O)O)cc2)c2ccc(C(=O)N[C@@H](C)c3ccc([N+](=O)[O-])cc3)cc12,Potency,[1],inactive
same,Potency,[2],inactive
same,Potency,[3],inactive
same,Potency,[5],21.5 µM (active)
same,Potency,[4],19.2 µM (active)
same,Potency,[6],inactive
same,Potency,[7],2.82 µM (active)
same,Potency,[8],112 µM (active)
same,Potency,[9],22.4 µM (active)
same,Potency,[10],inactive
same,Potency,[11],inactive
CN(c1ncccc1CNc1nc(Nc2ccc3c(c2)CC(=O)N3)ncc1C(F)(F)F)S(C)(=O)=O,Potency,[1],8.27 µM (active)
same,Potency,[2],5.85 µM (active)
same,Potency,[3],3.72 µM (active)
same,Potency,[4],inactive
CC(C)(C)c1cnc(CSc2cnc(NC(=O)C3CCNCC3)s2)o1,Potency,[1],0.465 µM (active)
same,Potency,[2],0.329 µM (active)
same,Potency,[3],0.935 µM (active)
same,Potency,[4],inactive
Cc1nc(N)ncc1-c1nc(N2CCOCC2)c2sc(C(C)(C)O)cc2n1,Potency,[1],1.47 µM (active)
same,Potency,[2],2.93 µM (active)
same,Potency,[3],1.48 µM (active)
same,Potency,[4],inactive
same,Potency,[7],inactive
same,Potency,[12],inactive
O=C(C=Cc1cccc(S(=O)(=O)Nc2ccccc2)c1)NO,Potency,[1],1.91 µM (active)
same,Potency,[2],7.59 µM (active)
same,Potency,[3],13.6 µM (active)
same,Potency,[4],inactive
CN1CCN(Cc2ccc(NC(=O)Nc3ccc(Oc4cc(NC(=O)C5CC5)ncn4)cc3)cc2C(F)(F)F)CC1,Potency,[1],0.369 µM (active)
same,Potency,[2],0.585 µM (active)
same,Potency,[3],0.743 µM (active)
same,Potency,[4],inactive
same,Potency,[7],inactive
same,Potency,[12],inactive
COc1cc(=C2C=c3ccccc3=N2)[nH]c1=Cc1[nH]c(C)cc1C,Potency,[1],8.27 µM (active)
same,Potency,[3],1.24 µM (active)
same,Potency,[4],inactive
C=CCn1c(=O)c2cnc(Nc3ccc(N4CCN(C)CC4)cc3)nc2n1-c1cccc(C(C)(C)O)n1,Potency,[1],1.31 µM (active)
same,Potency,[2],1.04 µM (active)
same,Potency,[3],3.32 µM (active)
same,Potency,[7],inactive
same,Potency,[12],inactive
COc1cccc(Nc2c(C(N)=O)cnc3c(C)cc(S(=O)(=O)c4cccc(C(=O)N(C)C)c4)cc23)c1,Potency,[1],inactive
same,Potency,[2],inactive
same,Potency,[3],inactive
same,Potency,[4],inactive
same,Potency,[7],inactive
same,Potency,[12],inactive
